PubChem BioAssay (NCATS)
Results filed as inconclusive are left out. The source made the active and inactive calls. Unless noted, the call rests on the fitted dose curve; in most records, active means well fitted curve in the direction sought with a large enough effect; inconclusive means small, poorly fitted or top-dose-only effect, or another doubt; inactive means no such curve, though single readings can be large; an effect the other way counts as inactive or inconclusive.

Assays:
[1] = Natriuretic polypeptide receptor (hNpr1) antagonism - Pilot counterscreen GloSensor control cell line (AID 1347045; calls by dose curve; further: potency means the concentration at half of the fitted maximal effect); conditions: HEK293 cGMP GloSensor cells, SNP-stimulated luminescence, 20 min; series mostly up to 38.3 µM
How it was run: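 HEK293 cGMP-sensor cells; 2% GloSensor reagent 2 h RT; LOPAC compounds in 1:5 titrations 30-50 min; 50 uM SNP 20 min; luminescence pre-read and post-read.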

[2] = target: Atrial natriuretic peptide receptor 1 (Homo sapiens) (UniProt P16066); assay: Natriuretic polypeptide receptor (hNpr1) antagonism - Pilot screen (AID 1347049; calls by dose curve;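 further: HEK293 cells with hNpr1 and GloSensor cGMP luciferase stimulated by 0.1 nM hNppA; agonist-evoked cGMP luminescence read 20 min after hNppA addition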; further: potency means the concentration at half of the fitted maximal effect); conditions: hNpr1 cells, antagonist mode cGMP read-out; series mostly up to 57.5 µM
Sequence of Atrial natriuretic peptide receptor 1 (Homo sapiens) (P16066 whole entry, looked up): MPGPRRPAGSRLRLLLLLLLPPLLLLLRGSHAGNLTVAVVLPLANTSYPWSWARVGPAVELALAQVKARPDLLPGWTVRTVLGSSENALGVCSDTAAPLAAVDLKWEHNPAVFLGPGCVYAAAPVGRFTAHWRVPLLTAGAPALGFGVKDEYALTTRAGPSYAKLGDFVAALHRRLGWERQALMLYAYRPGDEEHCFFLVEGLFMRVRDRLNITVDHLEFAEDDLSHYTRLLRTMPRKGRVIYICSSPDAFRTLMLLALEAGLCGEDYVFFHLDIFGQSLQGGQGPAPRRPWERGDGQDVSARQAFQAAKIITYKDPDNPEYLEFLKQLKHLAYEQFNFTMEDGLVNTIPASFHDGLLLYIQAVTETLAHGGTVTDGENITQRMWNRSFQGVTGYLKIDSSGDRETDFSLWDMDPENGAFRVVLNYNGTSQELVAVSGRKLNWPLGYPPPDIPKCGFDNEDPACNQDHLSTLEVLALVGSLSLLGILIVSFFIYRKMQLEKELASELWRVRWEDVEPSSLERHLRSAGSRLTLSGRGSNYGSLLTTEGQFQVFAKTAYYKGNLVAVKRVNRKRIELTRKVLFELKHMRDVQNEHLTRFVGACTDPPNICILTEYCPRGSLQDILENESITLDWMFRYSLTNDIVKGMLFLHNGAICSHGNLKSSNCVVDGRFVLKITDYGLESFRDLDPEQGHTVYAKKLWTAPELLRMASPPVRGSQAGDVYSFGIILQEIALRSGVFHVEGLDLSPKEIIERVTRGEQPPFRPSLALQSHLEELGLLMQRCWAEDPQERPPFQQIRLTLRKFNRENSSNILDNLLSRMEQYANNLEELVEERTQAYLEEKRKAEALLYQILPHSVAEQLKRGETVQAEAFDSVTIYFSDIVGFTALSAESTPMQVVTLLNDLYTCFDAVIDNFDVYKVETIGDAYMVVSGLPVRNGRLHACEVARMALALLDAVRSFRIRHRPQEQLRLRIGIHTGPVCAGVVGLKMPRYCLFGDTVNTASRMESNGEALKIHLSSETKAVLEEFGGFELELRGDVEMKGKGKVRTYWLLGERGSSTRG
How it was run: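 Receptor antagonism read as cGMP-dependent luminescence in hNpr1/pGS-40F HEK293 cells: pre-read after 30 min compound exposure, post-read 20 min after hNppA agonist at 0.1 nM final, all at room temperature, protected from light; A-71915 titration as control.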

[3] = target: Atrial natriuretic peptide receptor 2 (Homo sapiens) (UniProt P20594); assay: Natriuretic polypeptide receptor (hNpr2) antagonism - Pilot subtype selectivity assay (AID 1347050; calls by dose curve; further: potency means the concentration at half of the fitted maximal effect); conditions: NPR2-expressing cells, cGMP antagonist-mode read-out; series mostly up to 38.3 µM
Sequence of Atrial natriuretic peptide receptor 2 (Homo sapiens) (P20594 whole entry, looked up): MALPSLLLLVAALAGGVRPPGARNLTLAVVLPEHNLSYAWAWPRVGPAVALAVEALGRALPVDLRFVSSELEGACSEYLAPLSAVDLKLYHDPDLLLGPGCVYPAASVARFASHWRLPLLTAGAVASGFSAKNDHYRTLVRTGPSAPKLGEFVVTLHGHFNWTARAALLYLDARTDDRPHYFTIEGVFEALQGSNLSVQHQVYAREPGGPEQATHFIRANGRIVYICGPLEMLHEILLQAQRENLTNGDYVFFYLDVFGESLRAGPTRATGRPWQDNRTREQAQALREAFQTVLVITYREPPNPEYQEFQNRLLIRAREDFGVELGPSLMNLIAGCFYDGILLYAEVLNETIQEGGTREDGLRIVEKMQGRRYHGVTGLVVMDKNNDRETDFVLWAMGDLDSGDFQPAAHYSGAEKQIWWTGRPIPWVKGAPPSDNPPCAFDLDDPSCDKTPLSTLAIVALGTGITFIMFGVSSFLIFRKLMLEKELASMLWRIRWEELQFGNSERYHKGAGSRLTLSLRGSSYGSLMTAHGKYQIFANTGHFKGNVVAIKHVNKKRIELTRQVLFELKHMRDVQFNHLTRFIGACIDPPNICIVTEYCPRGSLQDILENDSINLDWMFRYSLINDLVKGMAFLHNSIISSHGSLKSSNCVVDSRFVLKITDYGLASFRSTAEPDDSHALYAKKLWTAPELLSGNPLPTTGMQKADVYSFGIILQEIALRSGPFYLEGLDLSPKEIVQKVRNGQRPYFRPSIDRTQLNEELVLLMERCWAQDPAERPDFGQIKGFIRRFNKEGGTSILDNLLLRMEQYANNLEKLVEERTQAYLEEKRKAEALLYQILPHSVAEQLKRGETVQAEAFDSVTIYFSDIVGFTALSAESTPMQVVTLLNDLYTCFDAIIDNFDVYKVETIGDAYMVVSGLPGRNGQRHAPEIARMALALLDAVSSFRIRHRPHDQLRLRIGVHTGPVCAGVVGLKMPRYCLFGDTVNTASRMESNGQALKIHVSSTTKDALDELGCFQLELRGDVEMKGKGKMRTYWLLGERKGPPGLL
How it was run: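 Antagonist mode: compounds (LOPAC1280, seven 1:5 dilutions) added 30 min before 1 nM hNppC stimulation of hNpr2-HEK293 cGMP-sensor cells; luminescence read before and 20 min after agonist at ambient temperature.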

[4] = NS1 protein of Zika virus - qHTS assay to identify small molecule inhibitors in human HEK 293 cells (AID 1347053); conditions: HEK293 ZIKV MR766 infection, NS1 TR-FRET, 24 h; series mostly up to 46.1 µM; further: nearly all actives have a fitted effect of over 55% in size
How it was run: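 In this cell-based screen, HEK 293 cultures received compound for one hour before Zika MR766 at MOI = 0.5. NS1 was quantified 24 hours later by TR-FRET, normalized to virus-free wells and infected wells.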

[5] = target: T1, Tyrosine-protein phosphatase non-receptor type substrate 1 (Homo sapiens) + Leukocyte surface antigen CD47 (Homo sapiens) (UniProt P78324+Q08722); assay: CD47-SIRPalpha protein protein interaction - LANCE assay qHTS validation (AID 1347057; active means well fitted curve in the direction sought with a large enough effect in the signal ratio, with a control signal flat, not every such curve was filed as active; the % refers to the signal ratio); conditions: Recombinant CD47-His / biotin-SIRPalpha, TR-FRET ratio; series mostly up to 38.3 µM
T1 sequence (P78324 whole entry, looked up, the tested form may be a part): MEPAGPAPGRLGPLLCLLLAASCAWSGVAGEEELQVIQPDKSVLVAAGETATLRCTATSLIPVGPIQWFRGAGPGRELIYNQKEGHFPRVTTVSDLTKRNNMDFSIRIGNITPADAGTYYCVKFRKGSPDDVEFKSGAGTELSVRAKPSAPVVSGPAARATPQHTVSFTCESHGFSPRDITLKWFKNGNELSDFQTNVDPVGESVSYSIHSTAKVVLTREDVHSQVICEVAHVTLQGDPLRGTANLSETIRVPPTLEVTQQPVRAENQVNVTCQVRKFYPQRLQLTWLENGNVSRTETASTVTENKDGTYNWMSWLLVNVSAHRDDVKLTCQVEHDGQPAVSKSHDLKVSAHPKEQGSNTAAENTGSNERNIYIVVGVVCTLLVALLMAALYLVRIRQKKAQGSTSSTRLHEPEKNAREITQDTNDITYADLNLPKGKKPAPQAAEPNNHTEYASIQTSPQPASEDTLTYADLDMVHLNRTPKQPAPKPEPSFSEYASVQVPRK
T1 sequence (Q08722 whole entry, looked up, the tested form may be a part): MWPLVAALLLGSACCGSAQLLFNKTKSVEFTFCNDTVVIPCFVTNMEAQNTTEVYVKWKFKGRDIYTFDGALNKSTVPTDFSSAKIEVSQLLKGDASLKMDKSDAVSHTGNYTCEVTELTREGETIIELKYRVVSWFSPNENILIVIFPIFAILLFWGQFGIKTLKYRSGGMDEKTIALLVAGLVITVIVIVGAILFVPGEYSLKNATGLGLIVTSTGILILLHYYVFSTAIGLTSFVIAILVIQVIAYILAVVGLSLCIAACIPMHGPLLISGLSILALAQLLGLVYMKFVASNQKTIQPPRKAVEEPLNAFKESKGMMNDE
How it was run: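 Inhibition of soluble CD47/SIRPalpha ectodomain association by titrated compounds, measured as 665/615 nm time-resolved FRET ratio after sequential 30 min room-temperature incubations.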

[6] = target: T1, Tyrosine-protein phosphatase non-receptor type substrate 1 (Homo sapiens) + Leukocyte surface antigen CD47 (Homo sapiens); assay: CD47-SIRPalpha protein protein interaction - HTRF assay qHTS validation (AID 1347058; active means well fitted curve in the direction sought with a large enough effect in the signal ratio, not every such curve was filed as active; the % refers to the signal ratio); conditions: TR-FRET HTRF CD47-His / biotin-SIRPalpha binding, ratio 665/615; series mostly up to 38.3 µM
How it was run: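 Soluble extracellular domains (6His-CD47, Avi-tag-biotinylated SIRPalpha) in PBS pH 7.4 with 0.05% IGEPAL CA-630. Compounds were preincubated 30 min at RT with CD47 and anti-His-Eu, then SIRPalpha and SAV-XL665 were added. TR-FRET 665/615 ratio.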

[7] = target: T1, Tyrosine-protein phosphatase non-receptor type substrate 1 (Homo sapiens) + Leukocyte surface antigen CD47 (Homo sapiens); assay: CD47-SIRPalpha protein protein interaction - Alpha assay qHTS validation (AID 1347059); conditions: AlphaScreen CD47-His/biotin-SIRPalpha binding, LOPAC; series mostly up to 38.3 µM;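 further: bead proximity luminescence from CD47 binding SIRPalpha after compound preincubation with SIRPalpha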
How it was run: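 AlphaScreen signal between CD47-His (12.5 nM) and biotin-SIRPalpha (25 nM) soluble extracellular domains, bead-captured via Ni-NTA and streptavidin. Compounds, in 7-point titrations, met SIRPalpha 30 min before CD47; PBS pH 7.4 with 0.05% IGEPAL.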

[8] = target: Parathyroid hormone/parathyroid hormone-related peptide receptor (Homo sapiens) (UniProt Q03431); assay: qHTS for PTHR1 Agonists: Optimization Screen against the NCGC LOPAC library (AID 1347079); conditions: HEK293 GP2 PTHR1 GloSensor cAMP luminescence, 1 h; series mostly up to 57.1 µM;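 further: GloSensor cAMP luminescence in HEK-293 GP2 cells expressing human PTHR1 with IBMX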
Sequence of Parathyroid hormone/parathyroid hormone-related peptide receptor (Homo sapiens) (Q03431 whole entry, looked up): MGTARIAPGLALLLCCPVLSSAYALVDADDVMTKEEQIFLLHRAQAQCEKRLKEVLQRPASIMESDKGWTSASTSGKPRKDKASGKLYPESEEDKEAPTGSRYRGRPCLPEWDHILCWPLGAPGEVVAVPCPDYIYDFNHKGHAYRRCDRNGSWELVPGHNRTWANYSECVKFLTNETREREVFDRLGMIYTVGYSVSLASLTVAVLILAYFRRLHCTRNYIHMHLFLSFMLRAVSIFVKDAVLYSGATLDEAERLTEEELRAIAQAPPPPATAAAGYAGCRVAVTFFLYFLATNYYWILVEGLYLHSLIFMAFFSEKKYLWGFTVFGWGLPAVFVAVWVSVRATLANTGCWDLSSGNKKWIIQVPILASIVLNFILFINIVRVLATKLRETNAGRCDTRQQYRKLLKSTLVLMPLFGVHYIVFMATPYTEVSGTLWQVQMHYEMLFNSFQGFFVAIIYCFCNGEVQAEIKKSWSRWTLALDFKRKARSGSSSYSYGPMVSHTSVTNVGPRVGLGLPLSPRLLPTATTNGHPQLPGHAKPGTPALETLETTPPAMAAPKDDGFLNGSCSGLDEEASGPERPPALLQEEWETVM
How it was run: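 Signal increase flags agonism. GP2 cells, derived from HEK-293, express human PTHR1 and a GloSensor cAMP construct.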

[9] = P-glycoprotein substrates identified in KB-8-5-11 adenocarcinoma cell line, qHTS therapeutic library screen (AID 1346987); conditions: KB-8-5-11 (P-gp overexpressing) viability, CellTiter-Glo, 72 h; series mostly up to 44.5 µM; further: nearly all actives have a fitted effect of over 65% in size; further: potency means the concentration at half of the fitted maximal effect
How it was run: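 In this qHTS, P-gp-rich KB-8-5-11 cells received library compounds across a concentration range. Viability was quantified by luminescence after 72 h at 37 degree C.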

[10] = qHTS of pediatric cancer cell lines to identify multiple opportunities for drug repurposing: Primary screen for TC32 cells (AID 1347089); conditions: TC32 Ewing sarcoma viability, CellTiter-Glo luminescence, 48 h; series mostly up to 45.8 µM; further: nearly all actives have a fitted effect of over 60% in size; further: potency means the concentration at half of the fitted maximal effect
How it was run: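 qHTS, TC32, 48 h drug treatment, CellTiter-Glo luminescence as a proxy for metabolically active cells; primary top concentration 46 µM (MIPE 11-pt, NPC 8-pt); confirmatory 11-pt.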

[11] = qHTS of pediatric cancer cell lines to identify multiple opportunities for drug repurposing: Primary screen for DAOY cells (AID 1347090); conditions: DAOY medulloblastoma viability, CellTiter-Glo luminescence, 48 h; series mostly up to 46 µM; further: nearly all actives have a fitted effect of over 55% in size; further: potency means the concentration at half of the fitted maximal effect
How it was run: (§1)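 Cell viability, CellTiter-Glo luminescence; 500-1,000 cells/well, 8- or 11-point titration, 48 h compound exposure at 37 degrees C, 5% CO2. Controls: DMSO neutral, bortezomib 2.3 µM final as positive.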

[12] = qHTS of pediatric cancer cell lines to identify multiple opportunities for drug repurposing: Primary screen for SJ-GBM2 cells (AID 1347091); conditions: SJ-GBM2 viability, CellTiter-Glo luminescence, 48 h; series mostly up to 46 µM; further: potency means the concentration at half of the fitted maximal effect
How it was run: as §1

[13] = qHTS of pediatric cancer cell lines to identify multiple opportunities for drug repurposing: Primary screen for A673 cells (AID 1347092); conditions: A673 Ewing sarcoma viability, CellTiter-Glo ATP luminescence, 48 h; series mostly up to 46 µM; further: nearly all actives have a fitted effect of over 45% in size; further: potency means the concentration at half of the fitted maximal effect
How it was run: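 Luminescence from CellTiter-Glo, taken after 15 min at room temperature, served as the proxy for metabolically active cells following 48 h treatment. Both potency and efficacy were taken from curves fitted to the titration data.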

[14] = qHTS of pediatric cancer cell lines to identify multiple opportunities for drug repurposing: Primary screen for SK-N-MC cells (AID 1347093); conditions: SK-N-MC viability, CellTiter-Glo luminescence, 48 h; series mostly up to 46 µM; further: potency means the concentration at half of the fitted maximal effect
How it was run: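 Metabolically active cells were quantified by ATP-dependent luminescence (CellTiter-Glo, 15 min at room temperature) following 48 h treatment. Cells had been plated at 500-1,000 per well and settled for 5 h beforehand.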

[15] = qHTS of pediatric cancer cell lines to identify multiple opportunities for drug repurposing: Primary screen for BT-37 cells (AID 1347094); conditions: BT-37 viability, CellTiter-Glo luminescence, 48 h; series mostly up to 57.3 µM; further: potency means the concentration at half of the fitted maximal effect
How it was run: (§2)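 Primary screen of approved and investigational compounds on cells in growth media at 37 degrees C, 5% CO2. MIPE set at 11-point and NPC set at 8-point dilutions; viability scored by ATP-based luminescence at 48 hours.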

[16] = qHTS of pediatric cancer cell lines to identify multiple opportunities for drug repurposing: Primary screen for NB-EBc1 cells (AID 1347095); conditions: NB-EBc1 neuroblastoma viability, CellTiter-Glo luminescence, 48 h; series mostly up to 46 µM; further: potency means the concentration at half of the fitted maximal effect
How it was run: as §2

[17] = qHTS of pediatric cancer cell lines to identify multiple opportunities for drug repurposing: Primary screen for U-2 OS cells (AID 1347096); conditions: U-2 OS viability, CellTiter-Glo luminescence, 48 h; series mostly up to 46 µM; further: nearly all actives have a fitted effect of over 50% in size; further: potency means the concentration at half of the fitted maximal effect
How it was run: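 Cells (500-1,000/well) rested 5 h, then received compounds for 48 h; metabolically active cells were measured by CellTiter-Glo luminescence. Final concentrations spanned up to 46 µM (MIPE, 11-point) or 0.59 nM-46 µM (NPC, 8-point) in primary screens, 11-point in follow-ups.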

Measured: Potency

NC(=O)C1=CN(C2OC(COP(=O)(O)OP(=O)(O)OC[C@H]3O[C@@H](n4cnc5c(N)ncnc54)[C@H](OP(=O)(O)O)[C@@H]3O)C(O)C2O)C=CC1 (some centres not stated)
inactive: [1] | [2] | [3] | [4] | [5] | [6] | [7] | [8]

COc1cccc2c1C(=O)c1c(O)c3c(c(O)c1C2=O)C[C@@](O)(C(=O)CO)C[C@@H]3O[C@H]1C[C@H](N)[C@H](O[C@@H]2CCCCO2)[C@H](C)O1
active: [10] 0.47 µM | [11] 1.68 µM | [12] 1.33 µM | [13] 1.06 µM | [14] 0.211 µM | [15] 0.246 µM | [16] 0.075 µM
inactive: [9]

O=C(O)c1ccccc1Nc1cccc(C(F)(F)F)c1
inactive: [9] | [4] | [10] | [11] | [12] | [13] | [15] | [16] | [17]

CO/N=C(\C(=O)N[C@@H]1C(=O)N2C(C(=O)O)=C(COC(C)=O)CS[C@H]12)c1csc(N)n1
inactive: [1] | [2] | [3] | [4] | [5] | [6] | [7] | [8]

CN(C)c1ccc(N=NS(=O)(=O)O)cc1
inactive: [9] | [4] | [10] | [12] | [15] | [16] | [17]

O=C(O)c1cc(=O)c2c(Cl)cc(Cl)cc2[nH]1
inactive: [1] | [2] | [3] | [4] | [5] | [6] | [7] | [8]

CC(C(=O)O)c1ccc2c(c1)[nH]c1ccc(Cl)cc12 (configuration not stated)
inactive: [9] | [4] | [10] | [11] | [12] | [13] | [15] | [16] | [17]

Cc1nc2ccccc2n1Cc1ccc(Cl)cc1
active: [9] 4.11 µM | [11] 5.31 µM | [14] 18.8 µM
inactive: [4] | [12] | [17]

CCOc1ccc2nc(S(N)(=O)=O)sc2c1
inactive: [9] | [4] | [10] | [11] | [12] | [16] | [17]

C#C[C@]1(O)CC[C@H]2[C@@H]3CCc4cc(O)ccc4[C@H]3CC[C@@]21C
inactive: [4] | [17]
active: [9] 6.51 µM | [11] 13.3 µM | [13] 26.6 µM | [14] 4.73 µM

O=C(CS)Nc1ccccc1
inactive: [9] | [4] | [10] | [15] | [17]

[O-][n+]1ccccc1SSc1cccc[n+]1[O-]
active: [9] 7.31 µM | [10] 0.325 µM | [11] 0.0731 µM | [13] 0.0731 µM | [14] 0.058 µM | [15] 3.01 µM | [17] 0.231 µM

N#C/C(=C\c1ccc(O)c(O)c1)C(=O)c1ccc(O)c(O)c1
inactive: [1] | [2] | [3] | [4] | [5] | [8]

N#C/C(=C\c1c[nH]c2ccccc12)C(=O)c1ccc(O)c(O)c1
inactive: [1] | [2] | [3] | [8]

Cc1ccc(S(=O)(=O)/C=C/C#N)cc1
active: [1] 9.27 µM | [3] 9.27 µM
inactive: [2] | [5] | [6] | [7] | [8]

O=C1C(SCCO)=C(SCCO)C(=O)c2ccccc21
active: [1] 2.07 µM | [2] 5.36 µM | [3] 2.93 µM
inactive: [5] | [7] | [8]

CC(=O)/C=C1\C(=O)N(C)c2ccccc21
active: [1] 9.27 µM | [2] 16.9 µM | [3] 14.7 µM
inactive: [5] | [7] | [8]
